Source: PubChem
FXN GAA850 act – FXN promoter activators, primary screen, cell-based, luciferase luminescence, HEK293 lucGAA850; activation, % at 6 µM; hit rate 0.56% among 360,000; AID 540364, 2011; HEK293 lucGAA850 FXN promoter luciferase reporter, 24 h; percent of 10 µM SAHA response;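 active = activation above the average of all compounds screened plus 3 SD, cutoff fixed separately per campaign, cut at about 7.5% in these data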;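 also: 0% = DMSO wells and 100% = 10 µM SAHA wells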
esBAF inh – Bmi1 luciferase reporter increase in mESCs, primary screen, esBAF inhibitor project, mouse ES cells, Bmi1 luciferase knock-in, single point | 24 h; 100% = twice the neutral-well signal | reporter increase, % at 12.5 µM | hit rate 2% among 350,000; in the data active = activation above about 40%; inconclusive = no clear call, values can overlap the other calls;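 also: 0% = median of the plate's neutral control wells and 100% = double that signal; a rise in the Bmi1 reporter signal indicates esBAF inhibition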
MITF TRPM1 HTS – activators of MITF-driven TRPM1 promoter reporter, primary screen, cell-based, SK-MEL-5, luciferase, single point; SK-MEL-5 TRPM1-promoter luciferase, 24 h; % of positive control, neutral wells = 0; activation, % at 12.5 µM; hit rate 0.75% among 300,000;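 active = mean activation of at least 80% with every replicate also reaching 80%; inconclusive = mean reaches 80% but some replicate falls short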;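 also: 0% = neutral control wells and 100% = parthenolide positive control wells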
AHR act – AHR activators, primary screen, cell-based, luminescence, luciferase reporter, human; AHR-responsive luciferase reporter cells; activation, % at 5 µM; hit rate 2.5% among 320,000; AID 2796, 2010; in the data active = activation above about 47%;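 also: 0% = vehicle wells and 100% = reference agonist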
Target sequence (P35869 whole entry, looked up): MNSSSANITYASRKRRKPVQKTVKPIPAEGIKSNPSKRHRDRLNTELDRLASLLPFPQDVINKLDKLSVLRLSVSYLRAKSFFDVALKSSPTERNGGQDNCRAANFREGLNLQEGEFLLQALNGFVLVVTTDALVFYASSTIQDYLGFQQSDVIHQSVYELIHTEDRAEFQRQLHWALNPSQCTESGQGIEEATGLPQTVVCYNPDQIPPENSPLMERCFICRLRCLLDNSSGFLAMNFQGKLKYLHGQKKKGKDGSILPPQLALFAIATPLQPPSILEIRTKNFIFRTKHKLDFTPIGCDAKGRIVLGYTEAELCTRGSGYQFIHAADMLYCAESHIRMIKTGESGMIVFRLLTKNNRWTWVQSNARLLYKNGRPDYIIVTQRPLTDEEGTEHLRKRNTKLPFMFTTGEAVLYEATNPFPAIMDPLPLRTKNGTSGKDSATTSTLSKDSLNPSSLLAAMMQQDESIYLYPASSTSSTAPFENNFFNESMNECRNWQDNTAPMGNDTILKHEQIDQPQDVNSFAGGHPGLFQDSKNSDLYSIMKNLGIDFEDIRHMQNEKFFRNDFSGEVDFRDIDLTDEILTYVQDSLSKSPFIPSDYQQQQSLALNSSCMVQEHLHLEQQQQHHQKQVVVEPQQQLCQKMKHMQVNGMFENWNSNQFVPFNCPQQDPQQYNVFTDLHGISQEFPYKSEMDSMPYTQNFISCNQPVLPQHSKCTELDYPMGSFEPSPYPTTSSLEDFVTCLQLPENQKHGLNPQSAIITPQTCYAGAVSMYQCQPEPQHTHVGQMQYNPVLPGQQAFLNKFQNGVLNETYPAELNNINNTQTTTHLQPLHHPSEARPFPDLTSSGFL
Wnt act – Wnt/beta-catenin pathway activators, primary screen, cell-based, plate reader, single point | Wnt/beta-catenin reporter cell assay, activator | activation, % at 9.35 µM | hit rate 1.2% among 300,000 | AID 743398, 2014; in the data active = activation above about 30%, passing the limit was not always enough; inconclusive = no clear call, values can overlap the other calls;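 also: 0% = neutral control wells and 100% = positive control wells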
* = called active by the depositor; ? = inconclusive; . = no result given. Most compounds without a hit are left out; they make up all but 4.2% or so of the library.

SMILES | FXN GAA850 act | esBAF inh | MITF TRPM1 HTS | AHR act | Wnt act
CC(=O)Nc1ccc(OCc2cccc([N+](=O)[O-])c2)cc1 | 6 | . | 6 | -2 | 59*
O=c1cc(CN2CCOCC2)c2ccccc2o1 | . | 0 | . | . | -4
Fc1cccc(Cl)c1CN1CCN(c2nc3ccccc3s2)CC1 | 5 | 70* | 77 | . | 27
C(=N\Nc1nc2ccccc2[nH]1)/c1ccc2ncccc2c1 | -5 | -33 | . | 6 | 8
Cc1nn(-c2ccccc2)c(Cl)c1/C=N/NC(=O)OC(C)(C)C | -3 | . | 57 | 1 | 34*
CCN1CCc2nc(NC(=O)c3ccc4c(c3)OCCO4)sc2C1 | 2 | 41* | . | 19 | 22
Cc1cc(C)c(C#N)c(SCc2nc3ccccc3c(=O)[nH]2)n1 | 8 | . | 46 | 51* | ?
Cc1cc(C)n(CC(=O)O)c(=O)c1[N+](=O)[O-] | 0 | . | 0 | 0 | 35*
CCN1CCc2c(sc(NC(=O)C3COc4ccccc4O3)c2C(N)=O)C1 (stereo not given) | 1 | 26 | 86* | 2 | 12
CC(C)(C)NC(=O)COc1ccc(-c2ccccc2)cc1 | 2 | 57* | 65 | -7 | .
Cc1ccc(COc2ccc3c(c2)OCO3)cc1 | 7 | 21 | 60 | 6 | 33*
O=C(Nc1cc(F)ccc1F)N[C@@H]1CC[C@@H](CCNC(=O)c2cnccn2)O[C@@H]1CO | . | 0 | . | . | .
Cc1noc(C)c1S(=O)(=O)N(C)C[C@@H]1OCc2cn(nn2)CCCC(=O)N([C@H](C)CO)C[C@@H]1C | . | 1 | . | . | .
O=C(NCc1cccnc1)c1cc(-c2ccccc2)on1 | 4 | 47* | 19 | 7 | .
CCOC(=O)c1[nH]c2cc3c(cc2c1NC(=O)CN1CC(C)CC(C)C1)OCO3 (stereo not given) | -1 | . | 6 | 56* | .
O=C(Nc1ccc2c(c1)OCCO2)c1cccc(S(=O)(=O)N2CCCCC2)c1 | -4 | 6 | 7 | 5 | .
Cc1ccc(NC(=O)c2ccc(OC(=O)c3ccco3)cc2)cc1 | 6 | 54* | 121* | 4 | 20
Cn1nnc(NC(=O)c2ccc3ccccc3c2)n1 | 4 | 6 | 31 | -4 | .
O=[N+]([O-])c1ccc(/C=N/NC(=S)Nc2ccccc2F)o1 | 3 | 24 | -18 | 10 | .
CN1[C@@H]2c3ccc(C4=CCCC4)c(=O)n3C[C@H]1[C@H](CO)[C@H]2C(=O)NC1Cc2ccccc2C1 | . | -2 | . | . | .
COc1cccc(OCC(O)CN2CCN(CCN3C(=O)c4cccc5cccc(c45)C3=O)CC2)c1 (stereo not given) | 2 | . | 16 | -9 | 0
COc1ccc(NC(=O)Nc2ccc3c(c2)C(=O)N([C@H](C)CO)C[C@@H](C)[C@H](CN(C)C(=O)CCCN(C)C)OCCCC[C@@H](C)O3)cc1 | . | 1 | . | . | .
O=C(CSc1nc(-c2ccccc2)c(-c2ccccc2)[nH]1)Nc1nccs1 | -2 | -2 | -4 | 16 | 1
O=C1C2C3CCC(C3)C2C(=O)N1c1ccc(OS(=O)(=O)c2ccccc2)cc1 (stereo not given) | 7 | . | 61 | 12 | 34*
CNC[C@H]1OCCCC[C@H](C)Oc2ccc(NS(=O)(=O)c3ccc(OC)cc3)cc2C(=O)N([C@@H](C)CO)C[C@H]1C | . | 1 | . | . | .
SMILES | FXN GAA850 act | esBAF inh | MITF TRPM1 HTS | AHR act | Wnt act
O=C(Nc1nc2cc3c(cc2s1)OCCO3)c1ccc([N+](=O)[O-])o1 | 4 | 20 | -34 | 7 | 51*
C[C@H]1CN([C@@H](C)CO)C(=O)Cc2cc(NC(=O)Nc3ccc4c(c3)OCO4)ccc2O[C@@H]1CN(C)Cc1ccccc1 | . | 48* | . | . | .
C[C@@H]1CN([C@@H](C)CO)C(=O)c2cccc(NC(=O)Nc3ccccc3)c2O[C@H]1CN(C)S(=O)(=O)c1cn(C)cn1 | . | -7 | . | . | .
COCC(=O)Nc1ccc2c(c1)C(=O)N(C)[C@H]1CC[C@@H](CC(=O)OC)O[C@H]1CO2 | . | 3 | . | . | .
O=C(O)c1ccc(Sc2nnnn2-c2ccccc2)c([N+](=O)[O-])c1 | -2 | -3 | 3 | 4 | 9
Cc1ccc(NC(=S)Nc2cccc3ccccc23)cc1 | -1 | 15 | -13 | 8 | 7
COc1ccc2nc(NC(=O)c3ccc([N+](=O)[O-])o3)sc2c1 | 2 | 36 | . | 52* | 7
CCCSc1ccc(C(=O)Nc2ccc(Cl)cc2)cn1 | 3 | 29 | 26 | 60* | 5
O=C(Nc1cccc(Cl)c1)N1CCCCCC1 | 2 | 28 | 1 | 1 | 5
CNC(=S)N(Cc1ccco1)Cc1cc2cc3c(cc2[nH]c1=O)OCCO3 | 1 | . | 7 | 37 | 2
COc1ccc(O)c(-c2cc(-c3cccc(Br)c3)n[nH]2)c1 | 3 | 62* | 56 | 64* | 15
COc1ccc(C(=O)Cn2c(Cl)nc3c2c(=O)n(C)c(=O)n3C)cc1 | 2 | -8 | . | 1 | -2
NC1=NC(=O)/C(=C\c2ccc(-c3ccc(Cl)cc3)o2)S1 | 6 | 25 | -6 | 51* | 9
CCOc1ccc2nc(N/C(N)=N/C(=S)Nc3ccc(OC)cc3)nc(C)c2c1 | -1 | 6 | 7 | 64* | 0
CN1CCCC1CCNc1ccc2sc3ccccc3c(=O)c2c1 (stereo not given) | 7 | -2 | 108* | -4 | 10
Cc1ccc(C(=O)/C=C/c2cn(CN3CCN(C)CC3)c3ccccc23)cc1 | 4 | 55* | 80 | 31 | .
COc1ccc2nc3oc(C(=O)N4CCCCC4)cc3cc2c1 | 4 | ? | 84* | 13 | ?
CCNC(=O)[C@H]1[C@H](CO)[C@H]2Cn3c(ccc(-c4cncnc4)c3=O)[C@H]2N1C(=O)c1ccccc1F | . | -4 | . | . | .
Cc1cccc(OCC(=O)Nc2ccc3c(c2)OCCO3)c1 | 2 | . | 80 | 3 | 23
CC1=NN(C(N)=S)C(=O)C1N=Nc1ccc(C)cc1C (stereo not given) | . | . | . | 67* | .
Cc1ccc2c(c1)N1C(=O)c3ccccc3C1C1=C(CC(C)(C)CC1=O)N2 (stereo not given) | 1 | 0 | . | 50* | -7
CC1=NN(C(N)=S)C(=O)C1N=Nc1ccccc1C (stereo not given) | 3 | 2 | 6 | 57* | .
CC(=O)Nc1ccc(C=C(C#N)c2ccc(C)cc2)cc1 | 4 | ? | . | . | 47*
OC(c1ccccc1)c1nc(-c2cc3ccccc3o2)cs1 (stereo not given) | 3 | 47* | . | . | -1
Oc1ccccc1C=NNc1nc2ccccc2s1 | 3 | 51* | -4 | . | 4
SMILES | FXN GAA850 act | esBAF inh | MITF TRPM1 HTS | AHR act | Wnt act
O=C(N[C@H]1CC[C@H](CCNS(=O)(=O)c2cccc(Cl)c2)O[C@H]1CO)c1ccncc1 | . | -1 | . | . | .
CS(=O)(=O)N(CC(=O)Nc1ccc2c(c1)OCO2)Cc1ccccc1 | 1 | 19 | 19 | 15 | 3
C[C@@H](O)C#Cc1cnc2c(c1)C(=O)N([C@@H](C)CO)C[C@H](C)[C@H](CN(C)C(=O)CN1CCOCC1)O2 | . | -4 | . | . | .
O=C(N[C@@H]1CC[C@H](CCNS(=O)(=O)c2ccc(F)cc2)O[C@H]1CO)C1CCCC1 | . | 3 | . | . | .
CNc1nc(-c2ccc3c(c2)CCN3C(=O)c2cccc(F)c2)cs1 | -5 | . | 36 | 7 | 13
Cc1c(C(=O)Nc2cc(F)cc(F)c2)cnn1-c1ccccc1 | 7 | ? | 121* | -2 | 57*
